Measured values: PubChem BioAssay (NCI)
The panel holds about 83,000 compounds, 20% with a hit somewhere; the sample as a whole holds those more often.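 Single-concentration screen, 48 h exposure, 96-well plates. Endpoint: percent growth. Below 10 = active.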 Unmarked numbers belong to inactive results. Calls of active or inactive are those of the source.

Tests used:
Assay in all cases: NCI-60 one-dose screen, 48 h (100 = growth as untreated, 0 = no growth, -100 = all killed)
NCI-H23 lung = conditions: 10 µM unless noted
NCI-H226 lung = conditions: 10 µM unless noted
NCI-H322M lung = conditions: 10 µM unless noted
HOP-62 NSCLC = conditions: 10 µM unless noted
NCI-H460 lung = conditions: 10 µM unless noted
HOP-92 NSCLC = conditions: 10 µM
NCI-H522 lung = conditions: 10 µM unless noted
A549/ATCC NSCLC = conditions: 10 µM unless noted
786-0 renal = conditions: 10 µM unless noted
COLO 205 colon = conditions: 10 µM unless noted
DU-145 prostate = conditions: 10 µM unless noted
K-562 leukemia = conditions: 10 µM unless noted
MALME-3M melanoma = conditions: 10 µM unless noted
MDA-MB-231 breast = conditions: 10 µM unless noted
SF-268 CNS = conditions: 10 µM unless noted
SF-295 CNS = conditions: 10 µM unless noted
SF-539 CNS = conditions: 10 µM unless noted
UACC-257 melanoma = conditions: 10 µM unless noted
RXF 393 renal = conditions: 10 µM unless noted

| SMILES | growth (NCI-H23 lung) [%] | growth (NCI-H226 lung) [%] | growth (NCI-H322M lung) [%] | growth (HOP-62 NSCLC) [%] | growth (NCI-H460 lung) | growth (HOP-92 NSCLC) | growth (NCI-H522 lung) | growth (A549/ATCC NSCLC) [%] | growth (786-0 renal) [%] | growth (COLO 205 colon) [%] | growth (DU-145 prostate) [%] | growth (K-562 leukemia) | growth (MALME-3M melanoma) | growth (MDA-MB-231 breast) | growth (SF-268 CNS) | growth (SF-295 CNS) [%] | growth (SF-539 CNS) | growth (UACC-257 melanoma) [%] | growth (RXF 393 renal) [%] |
| --- | --- | --- | --- | --- | --- | --- | --- | --- | --- | --- | --- | --- | --- | --- | --- | --- | --- | --- | --- |
| CC(=O)C1=C(C)NC(NN)=NC1c1cccc(Cl)c1 (stereo not given) | 99.9 | 103 | 96.7 | 99.2 | 112% | 99.9% | 97.9% | 110 | 104 | 114 | 114 | 100% | 104% | 96.6% | 103% | 104 | 98.6% | 113 | – |
| CCCCCc1ccc(S(=O)(=O)Nc2cccc(-c3csc(NC(=O)CNCCN(C)C)n3)c2)cc1 | 94.6 | 87.5 | 90.4 | 98.8 | 51.9% | 53% | 91% | 84.8 | 61.6 | 74.6 | 84.8 | 9.48% (active) | 74% | 93.5% | 78.6% | 95.5 | 91.1% | 96.1 | – |
| NS(=O)(=O)c1ccc(Nc2nc(Nc3ccccc3)nc3nnc(SCC(=O)NC4CCCCC4)n23)cc1 | 109 | 100 | 104 | 103 | 106% | 105% | 92.1% | 108 | 103 | – | 106 | 94.1% | 101% | 95% | 106% | 105 | 96.1% | 104 | 126 |
| O=C(NCc1ncc[nH]1)c1ccc(-c2nc3ccc4[nH]ncc4c3c3c2CCCC3)cc1 | 14.4 | 36 | 21.4 | 17.8 | 8.85% (active) | -7.23% (active) | -65% (active) | 48.2 | 25.4 | – | 21.6 | 14.7% | -14.7% (active) | 10% (active) | 3.81% (active) | 31.5 | -2.48% (active) | 27 | – |
| Cn1cc(CNc2nc3ccc(OC/C(=C/F)CN)cc3o2)ccc1=O | 107 | 101 | 99.3 | 109 | 108% | 108% | 99.2% | – | 92.4 | 110 | 110 | 93.8% | 98.7% | 99.3% | 102% | 96.1 | 97.1% | 111 | 107 |
| CC1=NC2=NC(=O)/C(=C3/N=C(C)C=C(c4ccccc4)N3N)NN2C(c2ccccc2)=C1 | 106 | 88.3 | 103 | 94.3 | 111% | 100% | 97.9% | 109 | 108 | 114 | 105 | 101% | 44.3% | 72.2% | 103% | 106 | 100% | 109 | – |
| CN1CCN(c2ccc(/C=N/Nc3nc4ccccc4c(=O)n3-c3ccccc3)cc2)CC1 | 103 | 101 | 103 | 96.2 | 109% | 102% | 93% | 103 | 91.6 | 103 | 109 | 103% | 102% | 105% | 90.7% | 101 | 101% | 114 | – |
